# High-throughput results as filed in PubChem BioAssay.
# HP1b chromo inh – HTS for Inhibitors of HP1-beta Chromodomain Interactions with Methylated Histone Tails | Chromobox protein homolog 1 (Homo sapiens), P83916 | AlphaScreen HP1-beta / biotin-H3K9me3 peptide binding | Potency, µM (doses to about 114 µM), actives largely listed as inhibitors | hit rate 0.56% among 390,000; note: nearly all actives have a fitted effect of over 70% in size
#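 AlphaScreen: HP1-beta (50 nM) preformed 30 min with biotin-H3(1-18)K9me3 peptide (50 nM) in PBS pH 7.4, 0.01% Tween-20. Compound added for 30 min at RT, then streptavidin donor/nickel chelate acceptor beads (10 ug/mL) for 30 min.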
# GLS inhibitor – qHTS for Inhibitors of Glutaminase (GLS); Potency, µM (series often up to 45.5 µM), usual class: inhibitors; GLS enzymatic activity, qHTS titration; Glutaminase kidney isoform, mitochondrial (Homo sapiens), O94925; hit rate 0.21% among 410,000
# Target sequence (O94925 whole entry, looked up, canonical isoform): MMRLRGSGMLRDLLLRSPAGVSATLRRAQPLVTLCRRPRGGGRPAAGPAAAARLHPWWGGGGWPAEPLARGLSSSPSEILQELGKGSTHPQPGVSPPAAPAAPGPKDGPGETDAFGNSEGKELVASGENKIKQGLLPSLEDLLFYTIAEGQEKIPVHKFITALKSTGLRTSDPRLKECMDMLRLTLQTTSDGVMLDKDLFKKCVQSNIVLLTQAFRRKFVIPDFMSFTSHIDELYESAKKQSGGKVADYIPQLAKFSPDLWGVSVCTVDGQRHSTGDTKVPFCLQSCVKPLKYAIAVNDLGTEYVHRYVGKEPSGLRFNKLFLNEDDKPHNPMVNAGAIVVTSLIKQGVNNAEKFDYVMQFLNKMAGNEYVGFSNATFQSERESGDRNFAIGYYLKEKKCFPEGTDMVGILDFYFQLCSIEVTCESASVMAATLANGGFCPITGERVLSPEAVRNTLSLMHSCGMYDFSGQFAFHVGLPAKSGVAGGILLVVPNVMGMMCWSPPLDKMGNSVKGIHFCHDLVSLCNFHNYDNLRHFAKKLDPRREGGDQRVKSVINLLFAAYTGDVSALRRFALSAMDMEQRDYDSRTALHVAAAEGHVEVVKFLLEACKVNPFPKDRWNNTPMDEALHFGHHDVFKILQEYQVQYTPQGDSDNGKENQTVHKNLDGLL
#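 Two-point fluorescence kinetic (t0, 30 min RT) for hKGA; glutamate detected via glutamate oxidase–HRP–Amplex Red. Substrate: 1 mM L-glutamine solution; buffer 45 mM KH2PO4, pH 8.2.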
# BAZ2B inh – qHTS Assay for Inhibitors of BAZ2B; AlphaScreen BAZ2B-H3K14Ac peptide displacement; Potency, µM (series often up to 114 µM), usual class: inhibitors; hit rate 4.4% among 360,000; note: nearly all actives have a fitted effect of over 60% in size
#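 Compounds, titrated to a top concentration of 110 uM, were incubated 30 min at room temperature with preformed BAZ2B/acetyl-K14 H3 peptide complex (50 nM each). Proximity signal was measured by AlphaScreen after 20 min with beads.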
# JMJD2A Tudor inh – qHTS Assay for Inhibitors of JMJD2A-Tudor Domain; Lysine-specific demethylase 4A (Homo sapiens), O75164; AlphaScreen JMJD2A-Tudor / H3K4me3 peptide binding; Potency, µM (doses to about 114 µM), actives largely listed as inhibitors; hit rate 4.4% among 390,000; AID 504339, 2011; note: nearly all actives have a fitted effect of over 50% in size
# G9a inh – qHTS Assay for Inhibitors of Histone Lysine Methyltransferase G9a; Histone-lysine N-methyltransferase EHMT2 (Homo sapiens), Q96KQ7; G9a H3K9 monomethylation, AlphaScreen, 2 h; Potency, µM (doses to about 102 µM), actives largely listed as inhibitors; hit rate 8.8% among 350,000; note: nearly all actives have a fitted effect of over 75% in size
#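 AlphaScreen detection with an anti-monomethyl H3K9 antibody quantified product after a 2 h room-temperature reaction containing 500 nM biotinylated H3K9 peptide, 20 µM SAM and 20 nM enzyme, which had been preincubated 15 min with compound.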
# A number is an active result; 0 = inactive; ? = inconclusive; - = no result given; [ ] = another dose, or the depositor's remark. A selection: hits, their analogues and other compounds. The true share with any hit is near 10%. Calls come from the whole dose curve; as a rule, active = well fitted curve in the direction sought with a large enough effect; inconclusive = small, poorly fitted or top-dose-only effect, or another doubt; inactive = no such curve, though single readings can be large; an effect the other way counts as inactive or inconclusive.
SMILES,HP1b chromo inh,GLS inhibitor,BAZ2B inh,JMJD2A Tudor inh,G9a inh
O=C(Nc1ccc(Cl)cc1)C1CCN(c2nc3ccccc3n3cccc23)CC1,0,0,?,0,0
CN(C(=S)NC(=O)C1CC1)c1ccc(O)cc1,0,0,0,89.1µM,?
C=CCn1c(CNS(=O)(=O)c2ccc(Cl)cc2)n[nH]c1=S,0,0,0,28µM,32µM
Cc1ccc(NC(=O)Cn2nc(-c3ccco3)ccc2=O)cc1Cl,0,0,0,0,11µM
O=C(NC1CCN(C(=S)NCc2ccco2)CC1)C1CCCCC1,0,?,0,0,?
COc1cc(OC)c(C2=NOC(C(=O)Nc3ccc4c(c3)OCO4)C2)cc1Cl (stereo not given),0,0,0,0,39.8µM
Cn1cccc1C(=O)N1CCC[C@@]2(CCN(C(=O)Nc3cccc(F)c3)C2)C1,-,-,-,-,0[12.7 µM]
CN(CC(=O)Nc1cccc(F)c1)C(=O)C1CCC(C(=O)N(C)CC(=O)Nc2cccc(F)c2)CC1 (stereo not given),0,0,-,0,-
Cc1ccc(-n2c(O)c(C=NCc3ccccn3)c3ccccc3c2=O)cc1,0,0,56.2µM,0,0
COc1ccc(C2Nc3ccccc3C(=O)N2Cc2ccccc2)cc1COc1ccc([N+](=O)[O-])c(C)c1 (stereo not given),0,-,-,0,-
COc1ccc(C2C3=C(Nc4ncnn42)c2ccccc2CCC3)cc1 (stereo not given),0,0,0,0,?
CCCNS(=O)(=O)c1ccc(CCC(=O)N2CCN(CC)CC2)cc1,0,0,0,0,?
NC(=O)c1c(NC(=O)c2ccc([N+](=O)[O-])o2)sc2c1CCCC2,0,0,0,0,0
COc1cc(C(=O)O)ccc1OCc1ccncc1,0,0,0,0,44.7µM
O=C(NC1CCCc2ccccc21)c1ccc2c(c1)sc1nc(-c3ccccc3)cn12 (stereo not given),0,0,0,0,0
O=C(O)CN1C(=O)/C(=C\c2cccc(OCc3ccccc3)c2)SC1=S,?,0,56µM,?,0[0.501 µM]
CCOCCOC(=O)CCSc1n[nH]c(=O)[nH]c1=O,0,0,0,0,50µM
CC1CCN(S(=O)(=O)c2ccc(NC(=O)CN3CCCCCC3)cc2)CC1,0,0,0,0,?
CC1=CC(C)(C)N2C(=O)C(=Nc3ccc(O)cc3)c3cccc1c32,40µM,?,35µM,0[11.4 µM],5µM
CCC(=O)N(Cc1cc(=O)[nH]c2ccccc12)c1ccccc1C,?,0,0,0,44.7µM
CC(=O)c1ccc(OCCCN2CCCCC2)cc1,?,0,50µM,2.2µM,3.5µM
CC(C)(C)c1ccc(C(=O)N2CCNCC2)cc1,0,0,0,0,0[12.7 µM]
Nc1nc2ccc(Cl)cc2cc1C(=O)NCc1ccc(Oc2ccccc2)cc1,-,0,-,-,-
COc1ccccc1NC(=O)C1=C(C)Nc2nc(-c3ccco3)nn2C1c1ccccc1F (stereo not given),0,0,0,0,0
Cc1ccc(S(=O)(=O)n2nc(-c3ccco3)nc2NCc2ccc(N(C)C)cc2)cc1,0,0,10µM,25µM,8.9µM
SMILES,HP1b chromo inh,GLS inhibitor,BAZ2B inh,JMJD2A Tudor inh,G9a inh
CC(C)CNS(=O)(=O)c1ccc(OCC(=O)NCC2CCCO2)c(Cl)c1 (stereo not given),0,0,0,0,0
O=C(O)c1c2c(nc3ccc(S(=O)(=O)N4CCC(C(=O)N5CCCCC5)CC4)cc13)CCCC2,0,0,?,0,50.1µM
O=C(NCC(=O)N1CCN(c2ccccc2O)CC1)c1ccco1,0,0,0,0,0
O=C(O)Cc1ccccc1C(=O)O,0,0,0,0,0
CC1(c2ccc(Cl)cc2)NC(=O)N(CC(=O)NCCC2=CCCCC2)C1=O (stereo not given),0,0,0,0,0.89µM
CCC(C)N(C(=O)COC(=O)c1nc2nc(C)cc(C)n2n1)C1CCS(=O)(=O)C1 (stereo not given),0,0,0,0,16µM
Cc1cc(OCC(=O)Nc2c(C(=O)c3ccccc3)oc3ccccc23)cc(C)c1Cl,0,0,0,0,0
O=C(NCc1ccc(OC(F)(F)F)cc1)C12CN(Cc3ccccc3)CC1C(c1cccc([N+](=O)[O-])c1)=NO2 (stereo not given),0,0,0,0,?
Cc1cc(C)cc(C(=O)N(Cc2ccco2)c2c(N)n(Cc3ccccc3)c(=O)[nH]c2=O)c1,0,0,0,0,0[2.33 µM]
Oc1ccc(N=Cc2ccc(-c3cccs3)s2)cc1,?,0,?,35µM,?
COc1ccc(CCNCCC(=O)Nc2c(C)cc(C)cc2C)cc1OC,0,0,0,0,0
COc1ccc(CCNC(=O)c2cnc3ccc(C)cn3c2=O)cc1,0,0,0,0,0
CCN=c1scc(C)n1/N=C/c1cc(Br)c(O)c(Br)c1,?,0,45µM,?,10µM
CC(C)(C)NC(=O)CN1C(=O)/C(=C/c2ccccc2)SC1=S,0,0,0,0,0[12.7 µM]
COc1ccc(NC(=O)Cn2c(=O)n(-c3ccc(OC)cc3)c(=O)c3sc4ccccc4c32)cc1,0,0,0,0,0
Cc1ccc(NC(=O)c2ncn(CC(=O)N[C@H](C)c3cccc4ccccc34)n2)cc1C,0,0,-,0,-
Nc1ccc(N=Nc2ccc(O)cc2)c(N)n1,?,0,-,?,-
C=CCn1cccc(/C=C/C(=O)c2ccc(C(C)(C)C)cc2)c1=S,?,0,11.2µM,31.6µM,?
COc1cccc(NC(=O)CN(C)CC(=O)Nc2ccccc2-c2ccccc2)c1,?,0,79.4µM,22.4µM,14.1µM
O=S(=O)(c1ccccc1)N1CCN(S(=O)(=O)c2ccc3c(c2)OCCO3)CC1,-,-,-,0,-
C=CCN1CCN(C(c2ccc(OC)c(OC)c2)c2nnnn2C(C)(C)C)CC1 (stereo not given),0,0,79µM,0,50µM
Cc1cccc(C(=O)NNS(=O)(=O)c2ccc(F)cc2)c1O,0,?,0,2µM,0
COc1ccc2c(c1)Sc1ccccc1N2,28µM,18µM,20µM,40µM,3.5µM
CN(CC(=O)Nc1cccc(F)c1)CC(=O)Nc1ccccc1Oc1ccccc1,?,0,25.1µM,10µM,8.91µM
COc1ccc(-c2csc(CCN3N=C(C)CC3=O)n2)cc1,0,?,40µM,?,32µM
CC1(C)CC(=O)C=C(Nc2ccccc2N)C1,0,0,?,0,?
O=[N+]([O-])c1ccc(O)c(C=Nc2ccc3oc(Cc4ccc(Cl)cc4)nc3c2)c1,-,-,?,-,28µM
C=CCNc1ncnc2c1ncn2[C@H]1CN(Cc2cccc3ccccc23)C[C@@H](CO)O1,-,0,-,-,-
CCOC(=O)C1CCCN(CC(O)COc2ccc(OC)cc2C(C)(C)C)C1 (stereo not given),7.9µM,0,50µM,?,13µM
